# Screening data as filed in PubChem BioAssay.
# GluA2 TARP mod: modulates AMPAR-stargazin complexes; O88602+P19491; calls only at 30 µM; HEK293 GluA2+stargazin, membrane potential dye (FDSS), glutamate EC50; hits were called plate by plate, in both directions; AID 1259245; 40,000 tested, 3.5% active;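 active = any of four per-well response measures lying three or more SD from its plate-wide compound average, in either direction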
# GIRK2 activator: Activates human GIRK2-containing potassium channels; P48051; HEK293 GIRK2/NPY4 cells, thallium flux fluorescence; activation (% efficacy), % for hits at 37.5 µM; 34,000 tested, under 10 active; AID 1259324;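 active = primary screen hit, no activity in plain HEK293 cells, and in GIRK2-only cells above 5% efficacy rising with concentration; inactive = the rest, including fluorescent compounds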;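 note: efficacy is normalized control-subtracted fluorescence 15 s after thallium addition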
# Target sequence (P48051 whole entry, looked up): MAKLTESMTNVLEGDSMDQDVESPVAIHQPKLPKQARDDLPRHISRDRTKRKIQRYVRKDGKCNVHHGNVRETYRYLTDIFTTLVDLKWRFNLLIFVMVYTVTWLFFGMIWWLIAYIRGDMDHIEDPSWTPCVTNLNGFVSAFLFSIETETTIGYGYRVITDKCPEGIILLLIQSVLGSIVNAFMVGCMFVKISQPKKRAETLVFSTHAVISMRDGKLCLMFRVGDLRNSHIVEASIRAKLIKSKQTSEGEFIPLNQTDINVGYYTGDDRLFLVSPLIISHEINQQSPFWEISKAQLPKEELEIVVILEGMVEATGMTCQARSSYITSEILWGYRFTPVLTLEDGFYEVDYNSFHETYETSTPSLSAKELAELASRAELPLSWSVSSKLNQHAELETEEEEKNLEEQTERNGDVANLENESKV
# Calls only; - = inactive; . = no result shown; + = active, no number. Only a selection was taken, and hits are over-represented in it overall.
SMILES,GluA2 TARP mod,GIRK2 activator
CCOc1ccccc1NC(=O)CN1CC(c2nc(-c3cccc(C(=O)NC)c3)no2)C1,.,-
CCCn1c(C2CC(=O)N(c3ccc(C)c(Cl)c3)C2)nc2ccccc21 (configuration not stated),-,.
COc1ccccc1C1(C(=O)N2CCC(c3ccsc3)CC2)CCOCC1,+,-
C=CCn1c(=O)c2c(nc3n(-c4cc(OC)ccc4OC)c(-c4ccccc4)cn23)n(C)c1=O,-,-
COc1ccc(CC(=O)Nc2cc(C3CC3)nn2-c2nc(C(C)C)cc(=O)[nH]2)cc1OC,-,-
CCc1cc(=O)[nH]c2cc(NC(=O)Cc3ccccc3Cl)ccc12,.,-
CCOc1ccc(N2CCn3c2nn(Cc2ccc(Br)cc2)c(=O)c3=O)cc1,-,-
COc1cccc2cc(C(=O)CS(=O)(=O)c3ccccc3)c(=O)oc12,+,.
COC(=O)c1sc2ccccc2c1NC(=O)C1CCCCC1,+,.
COc1ccc(C(CNC(=O)C(=O)NCc2cccs2)N2CCOCC2)cc1 (configuration not stated),.,-
O=C(/C=C/c1ccc2c(c1)OCO2)NCC1CCN(C(=O)c2cc3ccccc3o2)CC1,+,-
CC(=O)NCCc1nc2ccccc2n1Cc1c(C)c(C)cc(C)c1C,+,-
O=C1Nc2ccccc2Oc2ccc(NS(=O)(=O)C3CCCCC3)cc21,+,.
CC(=O)c1ccc(NC(=O)CSc2ncnc3c2[nH]c2ccc(F)cc23)cc1,-,-
CCC1(C)CC(CCN(Cc2ccccc2F)C(C)=O)(c2ccccc2)CCO1 (configuration not stated),+,.
NCC(O)COCC1COc2ccccc2O1 (configuration not stated),-,-
CCCOc1cn(-c2ccc(F)cc2)nc1C(=O)NCCC(C)C,+,-
CCC(=O)Nc1sc(SCC(N)=O)nc1-c1ccccc1,-,-
Cc1ccc2nc(NC(=O)c3ccc(=O)n(Cc4cccc(F)c4)n3)sc2c1,-,-
O=C(Cc1cc(-c2cccs2)on1)NCc1ccc2c(c1)OCO2,-,-
CC(C)(C)C(=O)Nc1sc(SCC(=O)NC2CC2)nc1-c1ccccc1,-,-
CSCCn1c(=NC(=O)c2cc(C)no2)sc2ccccc21,-,-
COc1ccc(Cl)cc1NC(=O)Cn1ccn(-c2ccc(F)cc2)c(=O)c1=O,-,-
Cc1cc(C)n(-c2cc(C(C)C)nc3c(-c4ccccc4)c(C)nn23)n1,+,-
Cc1nnc(SCCn2c(N3CCOCC3)nc3c2c(=O)n(C)c(=O)n3C)s1,+,.
SMILES,GluA2 TARP mod,GIRK2 activator
COc1cccc(C(CNC(=O)c2cccc([N+](=O)[O-])c2C)N2CCOCC2)c1 (configuration not stated),+,-
Cc1noc(C2CN(S(=O)(=O)c3cccs3)C2)n1,-,-
CC(C)(C)n1nc2c(c1-n1cccc1)CN(C(=O)Cn1c(=O)oc3ccccc31)C2,-,-
CCOC(=O)c1csc(NC(=O)c2ccc(=O)n(Cc3cccc(F)c3)n2)n1,+,-
COc1nn(C)cc1C(=O)NCC(=O)Nc1ccc(F)c(C(F)(F)F)c1,+,-
Cc1cc(N2CCN(C)CC2)nc(SCC2COc3ccccc3O2)n1 (configuration not stated),+,.
COC(=O)c1scc(-c2ccccc2)c1S(=O)(=O)N1CCN(c2ncccn2)CC1,-,.
O=C(c1cc2ccccc2o1)N(C(=O)N1CCCCC1)c1ccc(Cl)cc1,-,.
CC(C)N1CCc2c(sc(NC(=O)c3ccc([N+](=O)[O-])cc3)c2-c2nc3ccccc3s2)C1,+,.
COc1cc(C(=O)Nc2cc3c4c(c2)CC(=O)N4CCC3)cc(OC)c1OC,-,-
O=C(NCCc1ccccc1)NCC1CCN(C(=O)COc2ccccc2)CC1,-,-
CCOC(=O)c1sc2cccc(F)c2c1S(=O)(=O)Nc1ccc(OC)c(Cl)c1,-,.
CC(C)S(=O)(=O)c1ccc(C(=O)Nc2nc3cc4c(cc3s2)OCCO4)cc1,-,-
COc1ccc(CC(=O)N2CCC(CN3CCN(C)CC3C)CC2)cc1 (configuration not stated),-,-
O=C(NCC(c1ccc(F)cc1)N1CCOCC1)NC1CCCCC1 (configuration not stated),-,.
COc1ccc(Nc2cc(C)nc(-n3cc([N+](=O)[O-])cn3)n2)cc1,-,-
COc1ccc(C)cc1S(=O)(=O)N1CCN(c2ccc(-c3ccccc3)nn2)CC1,-,-
Cc1cccc2c(=O)oc(-c3cccnc3)nc12,-,-
CC1CCCCN1CC(O)COc1ccc2ccccc2c1 (configuration not stated),-,.
CSCCC(C)(O)CNC(=O)c1cc2ccccc2oc1=O (configuration not stated),-,-
CC(=O)N1CCc2c(sc(NC(=O)c3cc(C)no3)c2C(N)=O)C1,+,-
COc1cc([N+](=O)[O-])ccc1NC(=O)c1ccc(=O)n(Cc2cccc(C(F)(F)F)c2)c1,-,-
CCOc1ccc2nc(SCc3cn4ccsc4n3)[nH]c2c1,-,-
Cc1cc(NC(=O)c2c(F)cccc2F)n(-c2nc3c(cnn3-c3cccc(Cl)c3)c(=O)[nH]2)n1,-,-
